Bioassay records (PubChem)
CHO-K1 Ca ag – counter-screen for M1 agonists: effect in parental CHO-K1 cells; AID 602248; 360,000 compounds, 0.48% hits; activation, % at 3 µM; Fluo-8 calcium fluorescence; scaled to maximal ATP response, vehicle zero; in the data active = activation above about 15%;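 note: untransfected CHO-K1 host cells lacking M1 receptor as counterscreen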
CHRM1 antagonist – human CHRM1 antagonism; P11229; CHO-K1 hM1, Fluo-8 calcium fluorescence, ACh EC80 antagonist; inhibition, % at 3 µM; 360,000 compounds, 1.3% hits;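 active = percent inhibition above its own plate's cutoff, namely the mean of that plate's compound wells plus 3 SD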;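 note: peak over basal fluorescence ratio during 140 s after agonist addition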
Target sequence (P11229 whole entry, looked up): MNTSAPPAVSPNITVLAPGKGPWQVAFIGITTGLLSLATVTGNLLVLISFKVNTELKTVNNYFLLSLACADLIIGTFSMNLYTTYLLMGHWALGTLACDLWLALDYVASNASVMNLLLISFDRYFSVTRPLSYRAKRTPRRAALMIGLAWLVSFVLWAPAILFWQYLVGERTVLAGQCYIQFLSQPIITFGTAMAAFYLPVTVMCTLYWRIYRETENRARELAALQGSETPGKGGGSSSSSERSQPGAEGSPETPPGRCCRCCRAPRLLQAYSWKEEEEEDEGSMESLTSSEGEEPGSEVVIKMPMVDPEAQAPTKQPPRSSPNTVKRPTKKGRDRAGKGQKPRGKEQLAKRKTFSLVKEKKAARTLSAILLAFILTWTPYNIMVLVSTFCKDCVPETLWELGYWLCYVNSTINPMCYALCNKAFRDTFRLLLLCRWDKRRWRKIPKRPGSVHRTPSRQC
M1 PAM parental – nonselective activator or artifact in parental CHO-K1 calcium assay; activation, % at 3 µM; ATP EC20, Fluo-8 calcium fluorescence; 0% at ATP EC20, 100% at ATP max; AID 602247; 360,000 compounds, 0.02% hits;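 active = activation above the run cutoff, the mean activation of all test compounds plus 3 SD, cut at about 40% in these data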;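 note: peak over basal fluorescence ratio in a 140 s read after ATP addition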
M1 PAM – potentiates human M1 receptor response to acetylcholine; P11229; activation, % at 3 µM; 360,000 compounds, 0.088% hits; CHO-K1 hM1, Fluo-8 calcium fluorescence, ACh EC20; 0% = ACh EC20, 100% = maximal ACh; in the data active = activation above about 19%, passing the limit was not always enough
CHO-K1 Ca antag – M1 antagonist counterscreen hit in parental CHO-K1 cells; inhibition, % at 3 µM; 360,000 compounds, 0.6% hits; ATP-induced calcium, Fluo-8 fluorescence;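 active = inhibition above a per-plate cutoff, the plate's mean sample inhibition plus 3 SD, cut at about 24% in these data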
CHRM1 agonist – agonists of human M1 muscarinic receptor. P11229. 360,000 compounds, 0.33% hits. activation, % at 3 µM. AID 588814. CHO-K1 hM1, Fluo-8 calcium fluorescence, agonist mode; 0% DMSO, 100% acetylcholine EC100;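 active = activation above the run's mean compound activation plus 3 SD, cut at about 16% in these data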;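 note: peak over basal fluorescence ratio within a 140 s kinetic read after compound addition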
Each line names hits and unclear results; the compound was inactive in the other large screens. Sampled rows, rich in hits. Any-hit rate of the full collection: about 2.3%.

COc1ccc(NC(=O)c2cc(-c3ccccn3)nc3ccccc23)cc1S(=O)(=O)N(C)C	CHRM1 antagonist 34
CCOC(=O)C1=CN(Cc2cccc(-c3ccc(F)cc3)c2)S(=O)(=O)N(C)C1C (centres undefined)	none
CCc1nc2c(OCc3c(C)noc3C)cccn2c1N(C)C(=O)C(C)C	none
Fc1ccc(OCCCCCn2ccnc2)cc1	CHRM1 agonist 36
Cc1ccc(S(=O)(=O)N2CCC(C(=O)NCc3ccccc3CN3CCCC3)CC2)cc1	CHRM1 antagonist 34.7
CCOc1ccc(N2CC(C(=O)Nc3ccc(S(=O)(=O)N4CCCCC4)cc3)CC2=O)cc1 (centres undefined)	CHO-K1 Ca antag 68
CCCCc1nnc(NC(=O)C(C)Sc2nc(O)c(Cc3ccccc3)c(=O)[nH]2)s1 (centres undefined)	none
COc1cc(C)c(Cl)cc1S(=O)(=O)NCCCN1CCOCC1	none
CCCC(=O)N(Cc1cc(=O)[nH]c2ccccc12)c1ccc(C)cc1C	none
CC1CCCN(CCCNC(=O)C2CCC(CNS(=O)(=O)c3cccc4nsnc34)CC2)C1 (centres undefined)	CHRM1 antagonist 45.0
CCOc1ccc(Br)cc1/C(C)=N\NC1=NCCN1	CHRM1 antagonist 62.8
COc1ccccc1C(=O)Nc1sc(C(=O)N2CCCC2)c(C)c1C#N	none
O=C(Nc1nnc(SCc2c(Cl)cccc2Cl)s1)C1CC(=O)N(c2ccc3c(c2)OCCO3)C1 (centres undefined)	CHRM1 antagonist 33.2
CCOC(=O)c1ccc(-c2c(-c3ccccc3OC)sc3ccc(OC)cc23)cc1F	none
CCCOc1ccc(C(F)(F)F)cc1NC(=O)CCc1c(C)noc1C	none
O=C(Nc1cccc(S(=O)(=O)NC2=NCCC2)c1)c1cn(-c2ccccc2)nc1-c1ccc(F)cc1	none
CCN1CCN(c2ccc(NC(=O)CCc3c(C)nc4c(-c5ccccc5)c(C)nn4c3C)cc2)CC1	CHRM1 antagonist 36.8
O=C(O)/C(=C\c1cccc(OCc2ccccc2)c1)c1ccc(F)cc1	none
Cc1ccc2c(c1)C1CN(C)CCC1N2S(=O)(=O)c1cc(C(F)(F)F)ccc1Cl (centres undefined)	none
O=C1CCC/C(=N\NC(=O)c2ccc(CSc3cccc4cccnc34)cc2)C1	CHRM1 agonist 20.2
CCC(C(=O)OCC(=O)N1CCN(S(=O)(=O)c2ccc(C)cc2C)CC1)c1ccccc1 (centres undefined)	none
Cc1ccc(NC(=O)c2ccc3c(c2)CCN3S(C)(=O)=O)c(C)c1	none
O=C(CN1CCN(c2ccc(F)cc2)CC1)NC(=O)NCc1ccco1	none
CN(C(=O)c1cccc(NC(=O)Cc2ccc(NC(=O)C3CCCN(S(=O)(=O)c4cccc([N+](=O)[O-])c4)C3)cc2)c1)C1CCCC1 (centres undefined)	none
CCNC(=O)C1(C)CCN(C(=O)c2ccc(OC)c(OC)c2)C1 (centres undefined)	none
O=C(CSc1nnc(-c2cccnc2)n1-c1ccccc1)NCc1ccc2c(c1)OCO2	CHO-K1 Ca antag 24
CCOC(=O)C1(CC2CC2)CCN(Cc2ccc(C(=O)OC)cc2)CC1	CHRM1 antagonist 60.0
Cn1c(N2CCN(C(c3ccccc3)c3ccccc3)CC2)nc2ccccc21	CHRM1 antagonist 32, CHO-K1 Ca antag 25
CC(C)(C)n1nnnc1C(c1ccccc1)N1CCN(c2ccccn2)CC1 (centres undefined)	none (no result: CHRM1 antagonist, M1 PAM, CHRM1 agonist)
COc1ccc(C2(C)NC(=O)N(CC(=O)Nc3cccnc3Cl)C2=O)cc1 (centres undefined)	none
Cc1cc(N2CCCCCC2)nc2ccccc12	CHRM1 antagonist 35
CN1CCCC(CC2c3ccccc3Sc3ccccc32)C1 (centres undefined)	CHRM1 antagonist 98.7
COc1ccc(F)c(CN(C)CC2CCCN(CCc3ccc(F)cc3)C2)c1 (centres undefined)	CHRM1 antagonist 33
COc1cc(CC(=O)OCC(=O)N2C(C)CCCC2C)cc(OC)c1OC (centres undefined)	none
CC(C)Nc1ccc(Nc2ccnc3cc4ccccc4cc23)cc1	none
CC(=O)CC(c1ccccc1)S(=O)(=O)c1ccc(C)cc1 (centres undefined)	CHRM1 antagonist 26.5
CN(C)c1ccc(-c2csc(C(O)c3ccc(F)cc3)n2)cc1 (centres undefined)	CHO-K1 Ca ag 23, CHRM1 agonist 18
COc1ccc(CCNC(=O)c2ccc3c(c2)N(Cc2ccccc2)CCS3)cc1OC	CHRM1 antagonist 39
Cc1ccc(/C=C2\CCC3=C2OC(N)=C(C#N)C3c2ccc(C)cc2)cc1 (centres undefined)	CHO-K1 Ca ag 15.7, CHRM1 antagonist 49.8, CHO-K1 Ca antag 34.7, CHRM1 agonist 26.7
NC(=O)c1ccsc1NC(=O)COC(=O)CSc1ccc(Cl)cc1	CHO-K1 Ca antag 23.8
CN1CCn2cnc(C(=O)NCc3ccccc3)c2C1=O	none
CN(c1ccccc1)S(=O)(=O)c1ccc(C(=O)NCc2ccccc2CN2CCCC2)cc1	CHO-K1 Ca ag 17
CC(C)C[C@H]1CNC(=S)N1CC1CCN(CCCC2CCCC2)CC1	CHRM1 antagonist 75.4
O=C(Nc1ccc(Cl)cc1)Nc1csc([N+](=O)[O-])c1	CHO-K1 Ca ag 16
CC(=O)Nc1ccc(NC(=O)COc2cccc3c2OC(C)(C)C3)cc1	none
Cc1cc2c(c(C)c1Br)C(c1ccc3c(c1)OCO3)CC(=O)O2 (centres undefined)	none
N#Cc1c(SCC(N)=O)nc(-c2ccccc2)c2c1CCCC2	none
CC(C)CNc1ncnc2c1ncn2[C@H]1CN(CCN2CCOCC2)C[C@@H](CO)O1	none
O=C(NCCc1ccc(Cl)cc1Cl)c1cncc(Br)c1	none
C=CCn1c(SCC(=O)NCc2ccco2)nc2ccccc2c1=O	CHRM1 antagonist 99.9
COc1ccc(Cc2nnc(NC(=O)c3ccccc3F)s2)cc1OC	none
CN(C)c1cccc(C(=O)OCC(=O)Nc2ccccc2Sc2ccccc2)c1	CHO-K1 Ca antag 31
CCN(CC)S(=O)(=O)c1ccc(C(=O)Nc2ccc(Cc3ccncc3)cc2)cc1	CHO-K1 Ca ag 15
CC(C)c1ccc(NC(=O)NCc2cccnc2)cc1	none
CCCCC(=O)NNC(=S)NC(=O)c1ccc(C)cc1	CHRM1 agonist 39
COC(=O)c1cc(Br)c(N)cc1OC	none
Cc1cc(C)c(NS(=O)(=O)c2cccc3cccnc23)c(C)c1	CHO-K1 Ca antag 27
CN(C)CCOc1ccccc1C(C)(C)C	CHRM1 antagonist 57
